Most compounds without a hit are left out; they make up all but 2.8% or so of the library.
KKLEB tox – counter-screen for CF NF-kB inhibitors: cytotoxicity; KKLEB CF airway cells viability, ATPlite luminescence, overnight; hits give low values; cells stimulated with P. aeruginosa culture filtrate; activity change (cytotoxicity), % at 5 µM; 360,000 compounds, 0.36% hits; AID 602141;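 active = corrected activity change at or below -50% at 5 µM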
HIF-2a inh – HIF-2a inhibition | inhibition, % at 18.8 µM | 360,000 compounds, 0.72% hits | 786-0 RCC cells HIF-2a reporter, luciferase luminescence, overnight;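 active = inhibition of the luminescence signal of 40% or more relative to plate controls, in a single-dose primary screen at 18.75 µM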
MITF TRPM1 inh – reduces MITF-dependent TRPM1 promoter luciferase signal; 330,000 compounds, 0.83% hits; AID 488899; SK-MEL-5 TRPM1 promoter luciferase, 24 h; inhibition, % at 12.5 µM;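 active = mean inhibition across replicates of 60% or more, whatever share of single replicates reaches that level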
Shn3 3UTR inh – Schnurri-3 reporter inhibition in Clone20 osteoblasts | Clone20 osteoblast Shn3 3'UTR firefly luciferase, 24 h | inhibition, % at 12.5 µM | 360,000 compounds, 0.52% hits | AID 588674;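 active = mean inhibition of at least 75% with every replicate also reaching 75%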
CF NFkB inh – blocks PAF-induced NF-kB reporter in cystic fibrosis cells; 360,000 compounds, 0.86% hits; KKLEB NF-kB-GFP reporter, GFP fluorescence overnight; inhibition, % at 5 µM; AID 588850;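 active = at least 50% inhibition at 5 µM, scaled per plate between neutral and stimulator controls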;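 also: PAF is a Pseudomonas aeruginosa culture filtrate used as stimulus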
Peg3 prom inh – reduces Peg3 promoter-driven luciferase expression in HeLa | HeLa PEG-Prom luciferase reporter, luminescence, overnight | 360,000 compounds, 1.7% hits | inhibition, % at 20 µM;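 active = inhibition of at least 50% at 20 µM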
CF NFkB inh conf – confirmation of cystic fibrosis induced NF-kB inhibitors. 1,300 compounds, 64% hits. inhibition, % at 5 µM. KKLEB CF airway cells, PAF-induced NF-kB-GFP fluorescence, overnight. shares compounds with CF NFkB inh; in the data active = inhibition above about 40%;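 also: stimulus PAF is a Pseudomonas aeruginosa filtrate and not platelet activating factor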
Hits are given with their value; . = inactive; / = no result shown.

SMILES	KKLEB tox	HIF-2a inh	MITF TRPM1 inh	Shn3 3UTR inh	CF NFkB inh	Peg3 prom inh	CF NFkB inh conf
CCC1=Nc2cc(C(=O)NCc3ccco3)ccc2Sc2ccc(C)cc21	.	.	.	.	51.5	.	79.6
CC(CN1CCCCC1)NC(=O)c1cccs1 (stereo not drawn)	.	.	.	.	.	.	/
C[C@H](CO)N1C[C@H](C)[C@H](CN(C)S(=O)(=O)c2ccc(Cl)cc2)OCc2ccccc2-c2c(n(C)c3ccccc23)C1=O	.	.	/	.	86	.	.
CCOc1ccc(N(CC(=O)NN=C2CCCC2)S(C)(=O)=O)cc1	.	.	.	.	.	.	/
Cc1ccc2ccccc2c1C(O)c1ncc(-c2ccccc2Cl)[nH]1 (stereo not drawn)	.	.	/	.	.	.	/
OCCN1CCN(Cc2cc(Cl)c3cccnc3c2O)CC1	.	.	.	.	.	.	/
CCOc1ccc2ccccc2c1/C=N/NC(=O)CNC(=O)c1ccccc1F	.	.	.	.	.	.	/
O=C1N(c2ccccc2C(F)(F)F)O[C@@]1(c1ccccc1)C1CCCCC1	.	.	.	.	65	57	60
Cc1ccc(S(=O)(=O)Nc2ccc3cc([N+](=O)[O-])ccc3c2[N+](=O)[O-])cc1	.	.	.	.	50	.	75
CC(C)CC1NC(=S)N(Cc2ccccc2)C1=O (stereo not drawn)	.	.	.	.	58	99	.
O=C(Nc1nnc(C(F)(F)F)s1)c1ccc(Br)s1	.	.	.	.	54	.	83
CC12CCC(=O)C=C1CCC1C2C(=O)CC2(C)C1CCC2(O)C(=O)CO (stereo not drawn)	.	.	.	.	.	.	/
CC(C)c1cc(Cn2c3ccccc3c(=O)n2C(C)Cn2cc(-c3ccccc3)nn2)on1 (stereo not drawn)	/	.	/	/	/	/	/
Cc1ccc(NC(=O)c2nc[nH]c2C(=O)N2CCN(C(=O)OC(C)(C)C)CC2)cc1	.	.	.	.	.	.	/
Cn1cnnc1Sc1ccc(/C=C/C(=O)c2ccc(O)cc2)cc1[N+](=O)[O-]	.	.	.	.	59	110	.
COc1ccc(CN2CCN(c3ccc(F)cc3)CC2)c(OC)c1OC	.	.	.	.	.	.	/
Cc1nc2sc3c(NCc4ccco4)ncnc3c2c2c1COC(C)(C)C2	.	.	.	.	72.3	.	.
CC(C)=CCc1c(O)cc(O)c2c1OC(c1ccc(O)cc1)CC2=O (stereo not drawn)	.	.	.	.	52.6	.	71.8
CN(c1ncnc(N)c1[N+](=O)[O-])C1CCS(=O)(=O)C1 (stereo not drawn)	.	.	.	.	51	.	61
COc1cc2c(cc1CNC[C@H]1O[C@@H](n3cnc4c(N)ncnc43)[C@H](O)[C@@H]1O)OCO2	.	.	.	.	.	.	/
Cc1ccc(-c2cc(C(F)F)nc(S(C)(=O)=O)n2)cc1	.	.	.	.	51	98	.
CN(C)C(=O)c1cccc(-c2cccc(-c3nc(C(=O)NCc4ccccc4)cc4c3[C@@H](CCO)N(S(=O)C(C)(C)C)C4)c2)c1 (stereo partly drawn)	.	.	/	.	.	.	/
Cc1cc2[nH]c3ccccc3c2c(C)n1	.	.	.	.	.	.	/
C[C@@H]1CN([C@H](C)CO)C(=O)c2cc(NC(=O)Nc3ccc(C(F)(F)F)cc3)ccc2O[C@H]1CN(C)S(=O)(=O)c1ccc(Cl)cc1	.	.	.	.	64	.	70
C[C@H](CO)N1C[C@H](C)[C@@H](CN(C)C(=O)Nc2ccc3c(c2)OCO3)Oc2c(NC(=O)Nc3ccc(C(F)(F)F)cc3)cccc2C1=O	.	.	.	.	80	60	91
CCC1C(=O)C(C)(C)C(=O)OC1c1ccc([N+](=O)[O-])cc1 (stereo not drawn)	.	.	.	.	.	.	/
COc1ccccc1NC(=O)c1ccccc1NC(=O)c1cccs1	.	.	.	.	.	.	/
Cn1c(N2CCN(C(c3ccccc3)c3ccccc3)CC2)nc2c1c(=O)[nH]c(=O)n2C	.	.	.	.	69	.	84
Nc1ncnc(NC2CCS(=O)(=O)C2)c1[N+](=O)[O-] (stereo not drawn)	.	.	.	.	52	.	.
Cc1ccc(NS(=O)(=O)c2c(C)[nH]c(C)c2C(=O)N2CCCCC2)cc1F	.	.	.	.	.	.	/

Screens deposited in PubChem BioAssay by several laboratories.
